Bioassay records as filed in PubChem.
Shown are actives, neighbours in structure and some others; about 2.5% of the full set was active somewhere.
Cruzain noTriton – cruzain (T. cruzi) inhibition without detergent; P25779; purified cruzain, Z-FR-AMC fluorescence, no detergent; Potency, µM, without a hit: max response, negative = inhibition, actives largely listed as inhibitors; hit rate 2.3% among 200,000;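 further: plate controls were enzyme without inhibitor for no effect and buffer without enzyme for full effect; nearly all actives have a fitted effect of over 40% in size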
Target sequence (P25779 123-467 limits assumed): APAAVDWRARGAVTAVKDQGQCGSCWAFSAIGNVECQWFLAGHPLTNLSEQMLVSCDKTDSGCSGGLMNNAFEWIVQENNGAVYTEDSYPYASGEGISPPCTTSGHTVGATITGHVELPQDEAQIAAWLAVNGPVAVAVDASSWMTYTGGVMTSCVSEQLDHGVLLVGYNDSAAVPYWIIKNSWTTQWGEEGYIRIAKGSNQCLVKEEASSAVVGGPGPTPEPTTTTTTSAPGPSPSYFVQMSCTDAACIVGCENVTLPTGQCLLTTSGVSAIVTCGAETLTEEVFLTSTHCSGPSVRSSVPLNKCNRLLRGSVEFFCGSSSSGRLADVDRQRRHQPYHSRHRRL
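Purified cruzain at 1.5 nM, pre-incubated 15 min with compound at room temperature in 100 mM sodium acetate pH 5.5, 5 mM DTT, 0.00005% Triton X-100. Reaction started with 2 uM Z-FR-AMC; AMC fluorescence increase over 60 s gives rate.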
Cruzain inh Det – blocks cruzain activity in presence of Triton detergent; P25779; purified cruzain, Z-FR-AMC fluorescence, 0.01% Triton; Potency, µM, for the others: max response, negative = inhibition, usual class: inhibitors; hit rate 0.43% among 200,000; AID 1478;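 further: plate controls were neutral wells for no effect and buffer without enzyme for full effect; nearly all actives have a fitted effect of over 40% in size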
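Cruzain (1.5 nM) preincubated 15 min at RT with compound in 100 mM sodium acetate pH 5.5, 5 mM DTT, 0.01% Triton X-100. Reaction started with 2 uM Z-FR-AMC; AMC fluorescence (ex 360/em 450 nm) change over 60 s gave rate.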
* marks the source's active call; other numbers are inactive results; ? = inconclusive; ! = a repeat was not active. The call rests on the fitted dose curve; in most records, active means well fitted curve in the direction sought with a large enough effect; inconclusive means small, poorly fitted or top-dose-only effect, or another doubt; inactive means no such curve, though single readings can be large; an effect the other way counts as inactive or inconclusive. Potency means the concentration at half of the fitted maximal effect.

SMILES	Cruzain noTriton	Cruzain inh Det
CCCCn1c(O)c(/C=C2\C=NN=C2c2ccccc2)sc1=S	?	-4%
O=C(c1cccn1-c1nnc(N2CCCC2)s1)N1CCN(c2ccc(Cl)cc2)CC1	6%	0%
CCN(CC)C(=O)CN(C#N)c1nc(OC)nc(N(C)C)n1	-16%	-1%
O=C(CSCn1nnc2c(=O)[nH]c(Cc3ccc(F)cc3)nc21)Nc1cccc(C(F)(F)F)c1	9%	-4%
CN(C)C(=O)c1nc2ccccc2s1	0%	-1%
CCCn1c(=O)c2c(nc3n2CCN3c2ccc(C)cc2)n(C)c1=O	4%	-4%
COc1ccc(NC(=O)Cn2cnc3c(oc4ccccc43)c2=O)cc1OC	-12%	-7%
CCOC(=O)C1CCCN(C(=O)c2ccc([N+](=O)[O-])c(C)c2)C1 (configuration not stated)	4%	-1%
CCCNC(=O)c1ccc2nc(-c3ccccc3)c(-c3ccccc3)nc2c1	?	-9%
CCCc1[nH]nc2c1C(c1cccc(OC(=O)c3ccco3)c1)C(C#N)=C(N)O2 (configuration not stated)	20µM*	?
CCc1nnc(NS(=O)(=O)c2ccc(NC(=S)NC(=O)/C=C/c3ccccc3)cc2)s1	1%	25µM*
O=C(Nc1cccc(C(F)(F)F)c1)Nc1ccc(N2CCCC2)c(S(=O)(=O)Nc2ccccc2Cl)c1	6.3µM*	0%
O=C1CN(C(=O)COC(=O)CNC(=O)c2ccccc2)c2ccccc2N1	16µM*	?
Cc1cc(C)n(-c2nc3ccccc3nc2Nc2cc(C(=O)O)ccc2C)n1	-7%	0%
CC1CCN(C(=O)Cn2c(=O)n(Cc3ccc4c(c3)OCO4)c(=O)c3ccccc32)CC1	-16%	0%
Cc1ccc(/C=C/c2onc(C)c2S(=O)(=O)N2CCC(C(=O)N3CCOc4ccccc43)CC2)cc1	-28%	-3%
N#C/C(=C\c1ccc(-c2ccccc2C(=O)O)o1)c1nc2ccccc2[nH]1	-1%	-1%
O=C(Nc1ccc2nc(-c3ccco3)c(-c3ccco3)nc2c1)N1CCCCCC1	2µM*	14µM*
Cc1ccc(C)c(NS(=O)(=O)c2ccc3c(c2)Cc2cc(S(=O)(=O)Nc4cc(C)ccc4C)ccc2-3)c1	7.9µM*	-1%
CCCCc1nc(NCc2ccccc2)c(C#N)c2c1COC(C)(C)C2	25µM*	3%
O=C(NCCc1ccccc1)c1ccc([N+](=O)[O-])cc1	0%	3%
Cc1ccc(C)c(NC(=O)CSc2nc3nccnc3c(=O)n2CCc2c[nH]c3ccccc23)c1	8%	0%
CCC(C)Sc1nc2c(cnn2-c2ccccc2)c(=O)[nH]1 (configuration not stated)	5%	2%
COC(=O)c1cccc(C23CC4(C2)[C@H](CN(Cc2cccnc2)[C@@H]4c2ccccc2)C3c2ccc(Cl)nc2)c1 (some centres not stated)	-1%	0%
Cc1cccc(C(=O)Nc2ccc3oc(-c4ccncc4)nc3c2)c1	?	25µM*
SMILES	Cruzain noTriton	Cruzain inh Det
Cc1cc(C)cc(-n2c(SCC(=O)Nc3ccc4c(c3)OCCO4)nc3c([nH]c4ccccc43)c2=O)c1	?	0%
Cc1ccc2c(c1)c(N1CCCC1=O)c(C(=O)Nc1ccc(F)cc1F)n2C	-7%	-5%
Cc1ccccc1-c1nc(-c2ccc(NC(=O)c3ccc4c(c3)OCO4)cc2)no1	7.9µM*	-1%
O=C(CSc1ccc(Cl)cc1)Nc1ccc(NC(=O)c2ccco2)cc1	10µM*	4%
Cc1ccccc1-n1nc(C(=O)c2cccs2)cc(-c2nc3ccccc3[nH]2)c1=N	25µM*	-6%
CCCN(CC1CC1)c1nc(N)c(C#N)c(CC#N)c1C#N	-9%	-6%
COc1ccc(Cn2ccc3nc(C)c(C(=O)Nc4cc(C)cc(C)c4)cc3c2=O)cc1	?	-7%
Cc1ccc2nc(-c3cccs3)c(Nc3c(C)cccc3C)n2c1	-8%	-10%
COc1ccccc1/C=C/C=C1N=C(/C=C/c2ccc(Cl)cc2)OC/1=O	16µM*	-21%
N#Cc1c(NC(=O)c2ccc(-c3ccccc3[N+](=O)[O-])o2)sc2c1CCCC2	?	2%
Cc1ccc2nc(-c3ccc(SCC(=O)Nc4ccc5c(c4)OCCO5)nc3)[nH]c2c1	-8%	-6%
CC1=NN(C(N)=S)C(=O)C1N=Nc1ccc(C)cc1C (configuration not stated)	?	-17%
COc1ccc(NC(c2ccc(F)cc2)c2nnc(-c3ccccc3Cl)o2)cc1Cl (configuration not stated)	?	-4%
CCC1CN(C(=O)C2CCN(S(=O)(=O)c3c(C)noc3/C=C/c3ccccc3F)CC2)c2cc(Cl)ccc2O1 (configuration not stated)	3.2µM*	-3%
COc1ccc(Cl)cc1-n1nnc(-c2nc(-c3ccccc3)no2)c1C	2%	3%
CC(=O)Oc1oc(-c2ccccc2)nc1/C=N/c1ccccn1	13µM*	14µM*
COc1ccc(C)cc1S(=O)(=O)Nc1ccc(F)cc1	-3%	-2%
COc1ccc(/C=N/OC/C(O)=C(\C#N)c2nc3ccccc3[nH]2)cc1OC	-6%	-5%
C=CCCC(=O)Nc1nc(C)c(-c2csc(Nc3cc(Cl)ccc3OC)n2)s1	16µM*	-4%
O=C(Nc1ccc(-c2nc3ccccc3s2)c(O)c1)c1ccc(Br)cc1	1%	0%
CN(C)S(=O)(=O)c1ccc(C(=O)Nc2ccc(-n3nncc3-c3ccccc3)cc2)cc1	-16%	0%
COc1ccc(C(C[N+](=O)[O-])c2c(-c3ccccc3)cc3ccccn23)c(OC)c1 (configuration not stated)	?	-6%
O=C1OCCN1C(=O)[C@H]1[C@H](c2ccc(F)cc2)C(c2cccc(Cl)c2)=NN1c1ccc(Br)cc1	16µM*	-2%
O=C(N/N=C/c1ccc(Br)o1)c1ccc2c(c1)OCCO2	-12%	-6%
O=C(Nc1ccc(/C=C/c2nc3ccccc3o2)cc1)c1cccc(C(F)(F)F)c1	7.9µM*	-6%
SMILES	Cruzain noTriton	Cruzain inh Det
O=C(NCc1ccc(Cl)cc1)c1ccc2oc(=O)n(Cc3ccccc3)c2c1	23%	2%
Cc1nn(-c2nnc(NCc3ccccc3)nn2)c(C)c1Br	?	13µM*
COc1ccc(NC(=O)COC(=O)C(CC(C)C)N2C(=O)C3CC=CCC3C2=O)cc1Cl (configuration not stated)	10µM*	7.1µM*
Cc1cc2nc(-c3ccc(SCC(=O)Nc4ccc(S(=O)(=O)N5CCCC5)cc4)nc3)[nH]c2cc1C	?	-12%
COc1ccc(/C=C/C=C2\N=C(SC)SC2=O)cc1	-11%	-6%
O=[N+]([O-])c1cccc(-c2ccc(/C=N/n3c(-c4ccccc4)n[nH]c3=S)o2)c1	16µM*	-4%
COc1ccc(-c2c(C#N)c(SCC(=O)c3cc4ccccc4oc3=O)nc(C)c2C(=O)Nc2ccccc2)cc1	?	-1%
O=C1C=C(Nc2ccc(Cl)cc2)C(=O)N1c1ccc(Cl)cc1	6.3µM*	1%
CCCc1nc2ccccc2c(=O)n1-c1cccc(OC)c1	1%	1%
COc1cc2c(cc1NC(=O)/C=C/c1ccc([N+](=O)[O-])cc1)oc1ccccc12	5µM*	-2%
CCOc1ccc(N2C(=O)CS(=O)(=O)C23C(=O)N(Cc2cccc(Cl)c2)c2ccccc23)cc1 (configuration not stated)	10µM*	-3%
O=C(N/N=C/C=C\c1ccccc1[N+](=O)[O-])c1cccs1	-10%	-9%
Cc1ccc2nc(/N=C(\N)NC(=O)N3c4ccccc4Sc4ccccc43)nc(C)c2c1	?	-4%
COC(=O)[C@@]1(Cc2ccccc2)[C@H]2c3cc(C(=O)N(C)C)n(CCF)c3C[C@H]2CN1C(=O)c1ccccc1	?	1%
O=C(Nc1ccc(F)cc1)C(c1ccccc1)N1CCN(S(=O)(=O)c2ccc3ccccc3c2)CC1 (configuration not stated)	?	-2%
Cc1nc(C)c(CCNC(=O)c2cccc(Cl)c2)s1	-29%	?
COc1ccc(Cl)cc1Nc1nc(-c2sc(NC(=O)CC(C)C)nc2C)cs1	20µM*	-2%
O=C(O)CCC(=O)c1cccc2ccccc12	-9%	-2%
